The values that follow come from ChEMBL document CHEMBL1961873, “Compounds: GSK PKIS; Assays: Nanosyn kinase panel” (2012).

Molecules are shown by their SMILES. Where “and” joins values, the source holds several entries; their conditions need not be identical. Equal values may be shown once.

Sequence of Protein kinase C eta type (Homo sapiens) (P24723 whole entry): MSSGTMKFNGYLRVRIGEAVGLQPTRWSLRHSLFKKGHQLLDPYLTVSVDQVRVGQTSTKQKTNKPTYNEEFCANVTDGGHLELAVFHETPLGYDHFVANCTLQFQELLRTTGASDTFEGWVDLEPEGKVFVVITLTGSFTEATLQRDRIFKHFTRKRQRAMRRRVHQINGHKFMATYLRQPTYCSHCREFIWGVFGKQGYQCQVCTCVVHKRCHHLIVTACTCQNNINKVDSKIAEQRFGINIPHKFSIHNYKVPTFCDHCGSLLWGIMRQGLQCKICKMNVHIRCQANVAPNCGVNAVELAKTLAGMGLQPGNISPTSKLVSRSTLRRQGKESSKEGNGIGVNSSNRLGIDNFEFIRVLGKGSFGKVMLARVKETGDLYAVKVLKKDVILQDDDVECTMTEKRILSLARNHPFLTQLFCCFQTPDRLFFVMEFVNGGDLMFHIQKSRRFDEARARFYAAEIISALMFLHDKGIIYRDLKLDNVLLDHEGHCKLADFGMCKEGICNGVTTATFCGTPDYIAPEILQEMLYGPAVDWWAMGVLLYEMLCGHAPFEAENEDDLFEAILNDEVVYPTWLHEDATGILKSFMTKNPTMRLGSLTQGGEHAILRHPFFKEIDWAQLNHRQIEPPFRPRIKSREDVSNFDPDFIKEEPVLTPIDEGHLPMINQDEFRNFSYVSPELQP

One test addresses Protein kinase C eta type (Homo sapiens) (UniProt P24723). The note with it: at 1 µM.
As usually defined, the inhibition is the relative decrease from the control value, in per cent. In the case of `CCCNc1cccc(-n2ncc3c(N/N=C/c4ccncc4)ncnc32)c1`, the inhibition worked out at 2.92%.

As to `O=C(O[C@H]1CN[C@H](C#Cc2cc3ncnc(Nc4ccc(OCc5cccc(F)c5)c(Cl)c4)c3s2)C1)N1CCOCC1`, the inhibition is 5.07%.

For `Cc1cc(O)cc(C)c1/C=C/c1cncc(C(=O)OC(C)(C)C)c1`, the inhibition worked out at 3.71%.

Consider `O=C(O[C@H]1CN[C@H](C#Cc2cc3ncnc(Nc4ccc5c(cnn5Cc5ccccc5)c4)c3s2)C1)N1CCOCC1`, for which the inhibition is -2.51%.

With `Cc1ccc(-c2cc3c(NC(=O)C4CC4)ncnc3o2)cc1`, the inhibition amounted to 1.62%.

In the case of `COc1cc(Nc2ncc(-c3ccccc3)o2)cc(OC)c1`, the inhibition worked out at 6.3%.

With `CCOc1ccc2c(-c3ccnc(Nc4cc(OC)cc(C(F)(F)F)c4)n3)cnn2n1`, the inhibition was -0.66%.

As to `COC(=O)Nc1nc2ccc(Oc3ccc(NC(=O)Nc4cc(C(F)(F)F)ccc4F)cc3)cc2s1`, the inhibition stood at 1.44%.

As for `COC(=O)Nc1nc2cc(Oc3ccc(NC(=O)Nc4ccccc4)cc3)ccc2[nH]1`, the inhibition was 6.1%.

On to `CCn1c(-c2nonc2N)nc2cncc(C(=O)NCCNC)c21`, for which the inhibition stood at 93.6%.

For the compound `COc1ccc(Nc2ncc(-c3ccccc3)o2)cc1OC`, the inhibition was -1.25%.

Take `N#Cc1ccc2c(-c3ccnc(NC4CC4)n3)c(-c3ccc(F)cc3)nn2c1`: the inhibition was 0.36%.

In the case of `Fc1cccc(COc2ccc(Nc3ncncc3C#Cc3ccccc3)cc2Cl)c1`, the inhibition stood at 4.62%.

On to `CNC(=O)c1ncccc1Nc1nc(Nc2cc3c(cc2OC)CCCN3C(=O)CN(C)C)nc2[nH]ccc12`, for which the inhibition was determined as 1.52%.

As for `NS(=O)(=O)c1cccc(N/C=C2\C(=O)Nc3ccccc32)c1`, the inhibition amounted to 3.72%.

On to `CS(=O)(=O)CCNCc1ccc(-c2ccc3ncnc(Nc4ccc(OCc5ccccc5)cc4)c3c2)o1`, for which the inhibition is 3.6%.

Consider `Cn1c(-c2nonc2N)nc2cnccc21`, for which the inhibition worked out at 29.4%.

Take `CS(=O)(=O)CCNCc1ccoc1-c1ccc2ncnc(Nc3ccc(OCc4ccccc4)cc3)c2c1`: the inhibition was -0.91%.

As for `CN1CCN(Cc2ccc(-c3cc4ncnc(Nc5ccc(OCc6cccc(F)c6)c(Cl)c5)c4s3)o2)CC1`, the inhibition was 3.75% and 6.04%.

As to `CC(C)c1ccc(-c2cc(-c3c[nH]nc3-c3ccccn3)ccn2)cc1`, the inhibition was determined as 0.07%.

On to `Nc1ncnc2occ(-c3ccc(NC(=O)Nc4cc(C(F)(F)F)ccc4F)cc3)c12`, for which the inhibition was 1.23% and -2.29%.

For the compound `COc1ccc2ncn(-c3cc(O[C@H](C)c4ccccc4C(F)(F)F)c(C(N)=O)s3)c2c1`, the inhibition is 1.45%.

`N#Cc1cccc(Nc2ncc(-c3ccccc3)o2)c1`: the inhibition worked out at 2%.

Turning to `CS(=O)(=O)Nc1ccc(-c2ccc3c(NC(=O)C4CC4)n[nH]c3c2)cc1`, the inhibition was 1.11%.

Take `Cc1nnc(-c2cccc(-c3ccc(C(=O)NCC4CC4)cc3)c2)o1`: the inhibition worked out at 6.75%.

Turning to `CC1(C)CC(n2cnc(-c3ccc(F)cc3)c2-c2ccnc(N)n2)CC(C)(C)N1`, the inhibition is -2.97%.

On to `CC1=C(C(=O)Nc2ccc3[nH]nc(C)c3c2)C(c2ccc(C(F)(F)F)cc2)CC(=O)N1` (configuration not stated), for which the inhibition was determined as 9.11%.

For the compound `NC(=O)c1ccc2c(-c3ccnc(NCCCO)n3)c(-c3ccc(F)cc3)nn2c1`, the inhibition turned out to be 4.92%.

As to `COc1cc(N2CCN(C(C)C)CC2)ccc1Nc1nc(Nc2cccc3ncccc23)c2cc[nH]c2n1`, the inhibition was -3.36%.

In the case of `FC(F)(F)CNc1nccc(-c2cnn3ncccc23)n1`, the inhibition came out at 1.8%.

In the case of `CCN1CCC(C(=O)Nc2n[nH]c3nnc(-c4cccc(F)c4F)cc23)CC1`, the inhibition was found to be 0.58%.

In a further test the target is Protein kinase C gamma type (Homo sapiens) (UniProt P05129). As to conditions: at 0.1 µM.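 Further: values are mean percent inhibition of PKC gamma.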
Consider `CCCNc1cccc(-n2ncc3c(N/N=C/c4ccncc4)ncnc32)c1`, for which the inhibition was 1.35%.

Turning to `O=C(O[C@H]1CN[C@H](C#Cc2cc3ncnc(Nc4ccc(OCc5cccc(F)c5)c(Cl)c4)c3s2)C1)N1CCOCC1`, the inhibition is 4.27%.

Turning to `Cc1cc(O)cc(C)c1/C=C/c1cncc(C(=O)OC(C)(C)C)c1`, the inhibition came to 3.91%.

Regarding `O=C(O[C@H]1CN[C@H](C#Cc2cc3ncnc(Nc4ccc5c(cnn5Cc5ccccc5)c4)c3s2)C1)N1CCOCC1`, the inhibition came out at 1.56%.

With `Cc1ccc(-c2cc3c(NC(=O)C4CC4)ncnc3o2)cc1`, the inhibition amounted to 2.91%.

As to `COc1cc(Nc2ncc(-c3ccccc3)o2)cc(OC)c1`, the inhibition was found to be 0.82%.

Regarding `CCOc1ccc2c(-c3ccnc(Nc4cc(OC)cc(C(F)(F)F)c4)n3)cnn2n1`, the inhibition is 1.75%.

Take `COC(=O)Nc1nc2ccc(Oc3ccc(NC(=O)Nc4cc(C(F)(F)F)ccc4F)cc3)cc2s1`: the inhibition was -2.55%.

For the compound `COC(=O)Nc1nc2cc(Oc3ccc(NC(=O)Nc4ccccc4)cc3)ccc2[nH]1`, the inhibition was 0.41%.

On to `CCn1c(-c2nonc2N)nc2cncc(C(=O)NCCNC)c21`, for which the inhibition is 6.21%.

Take `COc1ccc(Nc2ncc(-c3ccccc3)o2)cc1OC`: the inhibition amounted to 0.58%.

On to `N#Cc1ccc2c(-c3ccnc(NC4CC4)n3)c(-c3ccc(F)cc3)nn2c1`, for which the inhibition came out at 1.4%.

`Fc1cccc(COc2ccc(Nc3ncncc3C#Cc3ccccc3)cc2Cl)c1`: the inhibition stood at 3.66%.

Consider `CNC(=O)c1ncccc1Nc1nc(Nc2cc3c(cc2OC)CCCN3C(=O)CN(C)C)nc2[nH]ccc12`, for which the inhibition is 5.68%.

Consider `NS(=O)(=O)c1cccc(N/C=C2\C(=O)Nc3ccccc32)c1`, for which the inhibition came to 0.43%.

As to `CS(=O)(=O)CCNCc1ccc(-c2ccc3ncnc(Nc4ccc(OCc5ccccc5)cc4)c3c2)o1`, the inhibition amounted to 2.13%.

Consider `Cn1c(-c2nonc2N)nc2cnccc21`, for which the inhibition is 1.7%.

In the case of `CS(=O)(=O)CCNCc1ccoc1-c1ccc2ncnc(Nc3ccc(OCc4ccccc4)cc3)c2c1`, the inhibition came to 0.57%.

With `CN1CCN(Cc2ccc(-c3cc4ncnc(Nc5ccc(OCc6cccc(F)c6)c(Cl)c5)c4s3)o2)CC1`, the inhibition was 0.69% and 2.55%.

As for `CC(C)c1ccc(-c2cc(-c3c[nH]nc3-c3ccccn3)ccn2)cc1`, the inhibition was -1.26%.

For `Nc1ncnc2occ(-c3ccc(NC(=O)Nc4cc(C(F)(F)F)ccc4F)cc3)c12`, the inhibition was -0.11% and -2.32%.

Consider `COc1ccc2ncn(-c3cc(O[C@H](C)c4ccccc4C(F)(F)F)c(C(N)=O)s3)c2c1`, for which the inhibition was -2.52%.

`N#Cc1cccc(Nc2ncc(-c3ccccc3)o2)c1`: the inhibition was -0.01%.

Consider `CS(=O)(=O)Nc1ccc(-c2ccc3c(NC(=O)C4CC4)n[nH]c3c2)cc1`, for which the inhibition worked out at 2.49%.

Turning to `Cc1nnc(-c2cccc(-c3ccc(C(=O)NCC4CC4)cc3)c2)o1`, the inhibition came out at 1.76%.

On to `CC1(C)CC(n2cnc(-c3ccc(F)cc3)c2-c2ccnc(N)n2)CC(C)(C)N1`, for which the inhibition was -2.6%.

For the compound `CC1=C(C(=O)Nc2ccc3[nH]nc(C)c3c2)C(c2ccc(C(F)(F)F)cc2)CC(=O)N1` (configuration not stated), the inhibition is 4.48%.

In the case of `NC(=O)c1ccc2c(-c3ccnc(NCCCO)n3)c(-c3ccc(F)cc3)nn2c1`, the inhibition worked out at 3.3%.

On to `COc1cc(N2CCN(C(C)C)CC2)ccc1Nc1nc(Nc2cccc3ncccc23)c2cc[nH]c2n1`, for which the inhibition is -0.77%.

Take `FC(F)(F)CNc1nccc(-c2cnn3ncccc23)n1`: the inhibition amounted to 2%.

On to `CCN1CCC(C(=O)Nc2n[nH]c3nnc(-c4cccc(F)c4F)cc23)CC1`, for which the inhibition was -1.51%.
